# In the supplement of paper PMC4022240:
# ± gives the standard deviation.
# Tests used:
# Test in all cases: peptide microarray binding signal (635 nm), min-max normalized on array (fraction of array maximum); higher = stronger binding
# [1] = target: T1, HaloTag-ATRX ADD domain (163-292)
# T1 chain: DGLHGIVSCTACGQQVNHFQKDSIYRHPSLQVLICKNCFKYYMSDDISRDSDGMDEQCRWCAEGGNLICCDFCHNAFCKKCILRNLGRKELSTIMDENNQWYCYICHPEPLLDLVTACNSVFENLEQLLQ
# How it was run: (§1)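 Arrays carried histone 13-mer peptide–cellulose conjugates printed in triplicate on nitrocellulose alongside a Cy3 tracer. After overnight blocking at 4°C, they were incubated for 1 h at 4°C with biotin-labelled HaloTag reader fusions (10 nM to 1 μM) plus streptavidin-Alexa Fluor 647, or with rabbit histone antibodies (1:10,000 to 1:2,000) plus anti-rabbit Alexa 647. Scanning on an Axon GenePix 4000B used 635 nm for signal and 532 nm for misprints. The binding signal reported is each triplicate's mean spot intensity after per-library min-max scaling.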
# [2] = target: HaloTag-ING2 PHD (mouse Ing2 200-280)
# How it was run: as §1
# [3] = target: anti-H3K4me3 antibody ab8580
# How it was run: as §1
# [4] = target: anti-H3K9me3 antibody ab8898
# How it was run: as §1
# [5] = peptide region: H4 8-19, peptide modifications: H4K16ac H4R17me1, binder concentration: 1:2,000 dilution
# [6] = peptide region: H4 8-19, peptide modifications: H4K16ac, binder concentration: 1:2,000 dilution
# [7] = peptide region: H4 8-19, peptide modifications: H4K16ac, binder concentration: 1:10,000 dilution
# [8] = peptide region: H4 8-19, peptide modifications: H4R17me2s, binder concentration: 1:2,000 dilution
# [9] = peptide region: H4 8-19, peptide modifications: H4R17me2s, binder concentration: 1:10,000 dilution
# [10] = peptide region: H4 16-28, peptide modifications: H4R19cit, binder concentration: 1:2,000 dilution
# [11] = peptide region: H4 16-28, peptide modifications: H4K20me2, binder concentration: 1:2,000 dilution
# [12] = peptide region: H4 8-19, peptide modifications: H4K8ac H4K16ac, binder concentration: 1:2,000 dilution
# [13] = peptide region: H4 8-19, peptide modifications: H4K8ac H4K16ac, binder concentration: 1:10,000 dilution
binder,measurement,setting,value
KGLGKGGAKRHRK [H4 8-19 K G L G K G G A Kac Rme H R K],peptide microarray binding signal,"[1]; peptide region: H4 8-19, peptide modifications: H4K16ac H4R17me1, binder concentration: 500 nM",0.000143 ± 2.7e-06
same,peptide microarray binding signal,"[2]; peptide region: H4 8-19, peptide modifications: H4K16ac H4R17me1, binder concentration: 100 nM",0.000425 ± 4.9e-06
same,peptide microarray binding signal,[3]; [5],7.55e-05 ± 8.5e-07
same,peptide microarray binding signal,[4]; [5],3.02e-05 ± 3.4e-07
KGLGKGGAKRHRK [H4 8-19 K G L G K G G A Kac R H R K],peptide microarray binding signal,"[1]; peptide region: H4 8-19, peptide modifications: H4K16ac, binder concentration: 50 nM",0.00483 ± 0.00015
same,peptide microarray binding signal,"[1]; peptide region: H4 8-19, peptide modifications: H4K16ac, binder concentration: 500 nM",0.0126 ± 0.00055
same,peptide microarray binding signal,"[2]; peptide region: H4 8-19, peptide modifications: H4K16ac, binder concentration: 10 nM",0.00388 ± 8.9e-05
same,peptide microarray binding signal,"[2]; peptide region: H4 8-19, peptide modifications: H4K16ac, binder concentration: 100 nM",0.0106 ± 0.0026
same,peptide microarray binding signal,[3]; [6],0.00238 ± 0.00047
same,peptide microarray binding signal,[3]; [7],0.002 ± 4.9e-05
same,peptide microarray binding signal,[4]; [6],0.00181 ± 6e-05
same,peptide microarray binding signal,[4]; [7],0.00127 ± 3.4e-05
KGLGKGGAKRHRK [H4 8-19 K G L G K G G A K Rme2s H R K],peptide microarray binding signal,"[1]; peptide region: H4 8-19, peptide modifications: H4R17me2s, binder concentration: 50 nM",0.00464 ± 0.00023
same,peptide microarray binding signal,"[1]; peptide region: H4 8-19, peptide modifications: H4R17me2s, binder concentration: 500 nM",0.02 ± 0.00069
same,peptide microarray binding signal,"[2]; peptide region: H4 8-19, peptide modifications: H4R17me2s, binder concentration: 10 nM",0.00173 ± 7.2e-05
same,peptide microarray binding signal,"[2]; peptide region: H4 8-19, peptide modifications: H4R17me2s, binder concentration: 100 nM",0.00184 ± 0.00024
same,peptide microarray binding signal,[3]; [8],0.000132 ± 1.5e-06
same,peptide microarray binding signal,[3]; [9],0.000685 ± 7.2e-06
same,peptide microarray binding signal,[4]; [8],0.000861 ± 4.5e-05
same,peptide microarray binding signal,[4]; [9],0.000807 ± 1.5e-05
KRHRKVLRDNIQG [H4 16-28 K R H Rcit K V L R D N I Q G],peptide microarray binding signal,"[1]; peptide region: H4 16-28, peptide modifications: H4R19cit, binder concentration: 500 nM",0.000476 ± 2.1e-05
same,peptide microarray binding signal,"[2]; peptide region: H4 16-28, peptide modifications: H4R19cit, binder concentration: 100 nM",0.000283 ± 5.7e-06
same,peptide microarray binding signal,[3]; [10],9.44e-05 ± 2.1e-06
same,peptide microarray binding signal,[4]; [10],3.02e-05 ± 3.4e-07
KRHRKVLRDNIQG [H4 16-28 K R H R Kme2 V L R D N I Q G],peptide microarray binding signal,"[1]; peptide region: H4 16-28, peptide modifications: H4K20me2, binder concentration: 500 nM",0
same,peptide microarray binding signal,"[2]; peptide region: H4 16-28, peptide modifications: H4K20me2, binder concentration: 100 nM",0.000142 ± 1.7e-06
same,peptide microarray binding signal,[3]; [11],5.66e-05 ± 1.1e-06
same,peptide microarray binding signal,[4]; [11],1.51e-05 ± 1.7e-07
KGLGKGGAKRHRK [H4 8-19 Kac G L G K G G A Kac R H R K],peptide microarray binding signal,"[1]; peptide region: H4 8-19, peptide modifications: H4K8ac H4K16ac, binder concentration: 50 nM",0.000439 ± 1.5e-05
same,peptide microarray binding signal,"[1]; peptide region: H4 8-19, peptide modifications: H4K8ac H4K16ac, binder concentration: 500 nM",9.52e-05 ± 1e-06
same,peptide microarray binding signal,"[2]; peptide region: H4 8-19, peptide modifications: H4K8ac H4K16ac, binder concentration: 10 nM",0.0043 ± 0.0012
same,peptide microarray binding signal,"[2]; peptide region: H4 8-19, peptide modifications: H4K8ac H4K16ac, binder concentration: 100 nM",0.000283
same,peptide microarray binding signal,[3]; [12],0.000113
same,peptide microarray binding signal,[3]; [13],0.00143 ± 0.00034
same,peptide microarray binding signal,[4]; [12],4.53e-05
same,peptide microarray binding signal,[4]; [13],5.77e-05 ± 6.6e-07
